From PubChem BioAssay (NCI)
The panel holds about 79,000 compounds, 15% with a hit somewhere; the sample as a whole holds those more often. Rule as the data show it: active = growth inhibition above about 70%; inactive = the rest.

Columns and labels:
[1] = NCI Yeast Anticancer Drug Screen. Data for the rad50 strain (AID 155);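 also: 0% = growth of vehicle-only cultures of the same strain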; conditions: S. cerevisiae rad50 strain growth inhibition; at 50.0 µM; active compounds read high
Method in brief: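 Inhibition values express reduced yeast growth in compound-treated cultures relative to vehicle-treated controls.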

[2] = NCI Yeast Anticancer Drug Screen. Data for the mec2-1 strain (AID 157); conditions: S. cerevisiae mec2-1 strain, at 50.0 µM, active compounds read high
Method in brief: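 Yeast mec2-1 mutant treated with compound. Readout: growth inhibition vs vehicle controls.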

[3] = NCI Yeast Anticancer Drug Screen. Data for the sgs1 mgt1 strain (AID 161);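 also: 0% = growth of cultures given vehicle only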; conditions: S. cerevisiae sgs1 mgt1 strain, at 50.0 µM, active compounds read high
Method in brief: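 Inhibition of yeast growth, normalised to vehicle-treated controls, is reported for a strain bearing genetic alterations in DNA damage repair.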

[4] = NCI Yeast Anticancer Drug Screen. Data for the cln2 rad14 strain (AID 165);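 also: 0% = growth equal to vehicle treated cultures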; conditions: S. cerevisiae cln2 rad14 strain, at 50.0 µM, active compounds read high
Method in brief: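 cln2 rad14 yeast strain; compound exposure; growth inhibition read vs vehicle controls.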

[5] = NCI Yeast Anticancer Drug Screen. Data for the bub3 strain (AID 167); conditions: S. cerevisiae bub3 mutant strain, at 50.0 µM, active compounds read high
Method in brief: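 Steps: expose the mutant yeast strain to compound; grow alongside vehicle-treated cultures; measure growth; express inhibition against the vehicle cultures.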

[6] = NCI Yeast Anticancer Drug Screen. Data for the mlh1 rad18 strain (AID 175); conditions: S. cerevisiae mlh1 rad18 strain growth inhibition; at 50.0 µM; active compounds read high
Method in brief: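 Yeast w/ defined DNA-repair lesions; compound exposure; growth vs vehicle controls → % inhibition.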

Measured: growth inhibition

CC1C(=O)OC2C1CCC1(C)C=CC(=O)C(C)C21 (stereo not drawn)
inactive: [1] 10.7% | [2] 4.95% | [3] 1.15% | [4] -23.2% | [5] 1.85% | [6] 14.8%

COCCCC(NC(=O)C(CC(C)C)NC(=O)OCc1ccc(OC)cc1)C(=O)OC (stereo not drawn)
inactive: [1] -9.6% | [2] -12.9% | [3] -2.25% | [4] 6.6% | [5] -9.1% | [6] 7.8%

COC1C(O)CC(OC2C(C)OC(Oc3cc(O)c4c(O)c5c(cc4c3)C[C@@H]([C@H](OC)C(=O)[C@@H](O)[C@@H](C)O)[C@H](OC3CC(OC4CC(OC6CC(C)(O)C(O)C(C)O6)C(O)C(C)O4)C(O)C(C)O3)C5=O)CC2OC(C)=O)OC1C (stereo partly drawn)
inactive: [1] -7.9% | [2] -3.45% | [3] -32.9% | [4] 10% | [5] 2.45% | [6] 0.4%

O=C1OC2(CC1n1cnc3ccccc3c1=O)C(=O)Nc1ccccc12 (stereo not drawn)
inactive: [1] 4.3% | [2] -21.2% | [3] 8.5% | [4] 8.3% | [5] -1.15% | [6] 11.2%

Cc1ccc(C(=O)OC2CCCC2)cc1
inactive: [1] 7.85% | [2] -0.7% | [3] 0.85% | [4] -7.7% | [5] -15.7% | [6] 4.1%

OCC12OCC(O1)C(O)C(O)C2O (stereo not drawn)
inactive: [1] -14.6% | [2] 2.2% | [3] 1.35% | [4] -9.35% | [5] -4.05% | [6] -16.8%

C=CCSc1nc2ccc(N3C(=O)CCC3=O)cc2s1
inactive: [1] 15.4% | [2] -11.7% | [3] -10.6% | [4] 10.2% | [5] 6.05% | [6] 4%

CC1Oc2c(c(=O)oc3ccccc23)[C@@]1(C)CC1C[C@H](C)C(=O)O1 (stereo partly drawn)
inactive: [1] 31.6% | [2] 25.9% | [3] 35.2% | [4] 11.5% | [5] 11.4% | [6] 39.1%

Cc1ccc(NC(=O)Nc2ccc(Cl)cc2)c(C)c1
inactive: [1] -12.8% | [2] -6% | [3] 1.65% | [4] -28.6% | [5] 5.6% | [6] -0.65%

O=S1Cc2nc3ccccc3n2C1c1c(F)cccc1F (stereo not drawn)
inactive: [1] 1.25% | [2] -6.1% | [3] -4% | [4] 21.6% | [5] 3.6% | [6] -18.8%

O=C1C=C(Oc2ccccc2)C(=O)C=C1Oc1ccccc1
inactive: [1] -8.15% | [2] -3.55% | [3] -27.1% | [4] -23.8% | [5] 14.3% | [6] -11.1%

Cc1ccc(C(=O)c2sc(Nc3cccc(C(F)(F)F)c3)c(C#N)c2N)c(C)c1
inactive: [1] 16.8% | [2] 3.35% | [3] 5.9% | [4] 11.2% | [5] 3.05% | [6] -12.6%

CSc1nc(-c2ccc(Cl)cc2)c(C#N)c(=O)n1C1OC(COC(C)=O)C(OC(C)=O)C(OC(C)=O)C1OC(C)=O (stereo not drawn)
inactive: [1] -0.55% | [2] -5.75% | [3] 16.6% | [4] 21.2% | [5] -36% | [6] 23.2%

O=C1C2=C(c3ccccc31)C(c1ccc(Cl)cc1)NC(=S)N2 (stereo not drawn)
inactive: [1] 52.6% | [2] 26.5% | [3] 57.8% | [4] 35.2% | [5] 44.4% | [6] 60.1%

CC1=C(C)CN(CCC(=O)O)C(C(N)=O)C1 (stereo not drawn)
inactive: [1] -11.9% | [2] -2.3% | [3] -3.8% | [4] 17.5% | [5] 18.5% | [6] -10.1%

CCC(=O)NCCCCC1CCCC[N+]1(C)C (stereo not drawn)
inactive: [1] -0.65% | [2] -11.9% | [3] 7.45% | [4] -14.4% | [5] -2% | [6] -15.8%

CCNS(=O)(=O)c1ccc2c(c1)nc(C)n2CC
inactive: [1] 16.4% | [2] -27.6% | [3] -3.5% | [4] 13.1% | [5] 23.6% | [6] 11.5%

Nc1ccc(Cl)cc1Br
inactive: [1] 6.35% | [2] 22.4% | [3] -6.5% | [4] 5.5% | [5] -7.05% | [6] 8.6%
